Laboratory results reported in PubChem BioAssay (Tox21).
A number with no mark means an inactive call. Inconclusive results are not listed. Entries that show only a call come without a potency. Calls of active or inactive are those of the source. Unless noted, calls come from the whole dose curve; as a rule, active = well fitted curve in the direction sought with a large enough effect in the repeat runs; inconclusive = weak or mixed curves; inactive = no such curve, though single readings can be large; an effect the other way counts as inactive or inconclusive.

Assays:
[1] = target: Estrogen receptor (Homo sapiens) (UniProt P03372); experiment: qHTS assay to identify small molecule agonists of the estrogen receptor alpha (ER-alpha) signaling pathway in the presence of an antagonist (AID 1259383; calls by dose curve; note: top concentration of the series differs between compounds; nearly all actives have a fitted effect of over 15% in size)
Procedure, shortened: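 Using VM7Luc4E2 cells seeded 24hr before treatment, antagonist ICI-182,780 (10.0nM final) was added, followed by compounds at 15 concentrations. Plates incubated 22hr; ONE-Glo luminescence quantified reporter activity.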

[2] = qHTS assay to identify small molecule agonists of the estrogen receptor alpha (ER-alpha) signaling pathway in the presence of an antagonist - cell viability counter screen (AID 1259386);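 note: cells exposed to compounds for 22 h at 37 °C before the viability read; nearly all actives have a fitted effect of over 30% in size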; note: potency is the fitted concentration of half-maximal effect
Procedure, shortened: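 ICI-182,780 at 10.0nM final accompanies the compound titration (15 concentrations, 22hr, 37C) on VM7Luc4E2 cells. The CellTiter-Fluor fluorescence readout runs in the same wells as the luciferase assay.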

[3] = target: Progesterone receptor (Homo sapiens) (UniProt P06401); experiment: qHTS assay to identify small molecule agonists of the progesterone receptor (PR) signaling pathway (AID 1346784; calls by dose curve; note: nearly all actives have a fitted effect of over 30% in size)
Procedure, shortened: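 Seed PR-UAS-bla HEK 293T cells (2% charcoal-stripped FBS), incubate 6 hr at 37C; add compounds in DMSO, 16 hr at 37C; add LiveBLAzer B/G substrate, 2 hr RT; read fluorescence intensity.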

[4] = target: Progesterone receptor (Homo sapiens) (UniProt P06401); experiment: qHTS assay to identify small molecule antagonists of the progesterone receptor (PR) signaling pathway (AID 1346795; active = well fitted inhibition curve with a large enough effect in the signal ratio in the repeat runs, not every such curve was filed as active; the % refers to the signal ratio)
Procedure, shortened: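 Screening used a GripTite HEK293T line with PR-responsive UAS-beta-lactamase. Cells were challenged with compound in the presence of 1 nM R5020 final for 16 hr at 37C; B/G FRET substrate, 2 hr room temperature, fluorescence.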

[5] = qHTS assay to identify small molecule antagonists of the progesterone receptor (PR) signaling pathway - cell viability counter screen (AID 1346798); note: series mostly up to about 92 µM; nearly all actives have a fitted effect of over 50% in size
Procedure, shortened: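 Measures cytotoxicity in parallel with the PR antagonist reporter read: HEK293T PR-UAS-bla cells get compound and R5020 for 16 hr, and remaining viable cells are quantified by CellTiter-Glo luminescence.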

[6] = qHTS assay to identify small molecule agonists of the progesterone receptor (PR) signaling pathway - cell viability counter screen (AID 1346799; calls by dose curve; note: nearly all actives have a fitted effect of over 45% in size)
Procedure, shortened: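 Using the same plates as the PR reporter screen, HEK293T PR-UAS-bla cells received compounds for 16 hr at 37C and were then lysed with CellTiter-Glo; luminescence was read 30 min later at room temperature.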

[7] = qHTS assay to identify small molecule antagonists of the TGF-beta/Smad signaling pathway - cell viability counter screen (AID 1346824); note: nearly all actives have a fitted effect of over 50% in size
Procedure, shortened: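 SBE-bla HEK 293T cells were plated overnight at 37 C, then given compounds in DMSO plus TGF-beta1 (added as 0.25 ng/mL solution) for 5 hr. After the bla read, CellTiter-Glo was added to the same wells and luminescence read after 30 min at room temperature.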

[8] = qHTS assay to identify small molecule agonists of the TGF-beta/Smad signaling pathway - cell viability counter screen (AID 1346829); note: top concentration of the series differs between compounds; nearly all actives have a fitted effect of over 45% in size
Procedure, shortened: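 Tox21 qHTS format: SBE-bla HEK 293T cells treated with DMSO-dissolved compounds for 5 hr; CellTiter-Glo luminescence after 30 min at room temperature.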

[9] = Human pregnane X receptor (PXR) small molecule agonists, qHTS cell viability counter screen (AID 1346977); note: nearly all actives have a fitted effect of over 50% in size
Procedure, shortened: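 After a 5hr pre-incubation, PXR-Luc HepG2 cells received compounds plus positive control in DMSO and were kept 24hr at 37C. Cell viability was quantified by fluorescence from CellTiter-Fluor added for the final hour.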

[10] = Caspase-3/7 induction in HepG2 cells by small molecules, qHTS assay (AID 1346978); note: nearly all actives have a fitted effect of over 15% in size
Procedure, shortened: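 Wild-type HepG2 cells (2,000/well) were settled 5 h at 37 C, 5% CO2, then exposed to compounds in DMSO for 17 h. Caspase-3/7 activity was read by luminescence 30 min after adding Caspase-Glo 3/7 reagent at room temperature.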

[11] = Caspase-3/7 induction in CHO-K1 cells by small molecules, qHTS assay (AID 1346980); note: nearly all actives have a fitted effect of over 15% in size
Procedure, shortened: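 Wild-type cells were seeded at 1,500 per well and settled 5 hr at 37 C, 5% CO2, then exposed to DMSO-dissolved compounds for 17 hr. Caspase-Glo 3/7 reagent was added, and luminescence was read after 30min at room temperature.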

[12] = Caspase-3/7 induction in HepG2 cells by small molecules, qHTS cell viability counter screen (AID 1346981); note: nearly all actives have a fitted effect of over 30% in size; note: potency is the fitted concentration of half-maximal effect
Procedure, shortened: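 Multiplexed with the caspase-3/7 assay: HepG2 cells, 16 hr compound treatment, CellTiter-Fluor viability detection by fluorescence.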

[13] = target: Nuclear receptor subfamily 1 group I member 2 (Homo sapiens) (UniProt O75469); experiment: Human pregnane X receptor (PXR) small molecule agonists, qHTS assay (AID 1346982); note: nearly all actives have a fitted effect of over 35% in size; note: potency is the fitted concentration of half-maximal effect
Procedure, shortened: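 We seeded PXR-Luc HepG2 cells in assay medium containing 5% charcoal-stripped FBS, added compounds 5 hr later, incubated 24 hr, and read luminescence with ONE-Glo reagent.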

[14] = qHTS assay to identify small molecule agonists or antagonists of the thyroid stimulating hormone receptor (TSHR) signaling pathway - wild type cell line counter screen (AID 1259384; calls by dose curve)
Procedure, shortened: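 Wild-type HEK293 cells were plated 18 h at 37 C/5% CO2, pin-dosed with compound plus Ro20-1724 medium, held 30 min at room temperature, then given cAMP-d2 and anti-cAMP-cryptate; fluorescence was read after 1 h. Fifteen concentrations, triplicate.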

[15] = target: Thyrotropin receptor (Homo sapiens) (UniProt P16473); experiment: qHTS assay to identify small molecule antagonists of the thyroid stimulating hormone receptor (TSHR) signaling pathway (AID 1259385; calls by dose curve; note: nearly all actives have a fitted effect of over 20% in size)
Procedure, shortened: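 TSHR-HEK293 cells were plated and held 18 h at 37C/5% CO2, then given compound plus Ro20-1724 and stimulated with TSH at 1.5 ng/mL final. After 30 min at room temperature, cAMP was detected with cAMP-d2/anti-cAMP-cryptate (1 h) by fluorescence.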

[16] = qHTS assay to identify small molecule agonists of the TGF-beta/Smad signaling pathway (AID 1346859; active = well fitted activation curve with a large enough effect in the signal ratio in the repeat runs, not every such curve was filed as active; the % refers to the signal ratio; note: series mostly up to about 77 µM)
Procedure, shortened: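 Beta-lactamase reporter activity downstream of Smad binding elements was measured in stably transfected HEK 293T cells; compounds were incubated for 5 hr, substrate for 2 hr at room temperature.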

[17] = target: Thyrotropin-releasing hormone receptor (Homo sapiens) (UniProt P34981); experiment: qHTS assay to identify small molecule antagonists of the thyrotropin-releasing hormone receptor (TRHR) signaling pathway (AID 1346877; active = well fitted inhibition curve with a large enough effect in the repeat runs, not every such curve was filed as active; note: series mostly up to about 51 µM)
Procedure, shortened: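 Screening used HEK293 cells engineered with TRHR, with a brief 5 min room-temperature compound exposure preceding addition of TRH to 1 nM. The read-out was kinetic calcium-dye fluorescence, concentration-response from 15 doses in triplicate.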

[18] = target: Thyrotropin-releasing hormone receptor (Homo sapiens) (UniProt P34981); experiment: qHTS assay to identify small molecule agonists of the thyrotropin-releasing hormone receptor (TRHR) signaling pathway (AID 1346891; calls by dose curve;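 note: HEK293 cells expressing TRHR with calcium dye readout; series mostly up to about 58 µM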)
Procedure, shortened: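 Overnight-plated (18 h, 37 °C, 5% CO2) TRHR-Hek293 cells; 2 h calcium dye at 37 °C; compound in DMSO; 3-min kinetic fluorescence read.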

[19] = Caspase-3/7 induction in CHO-K1 cells by small molecules, qHTS cell viability counter screen (AID 1346979); note: nearly all actives have a fitted effect of over 35% in size; note: potency is the fitted concentration of half-maximal effect
Procedure, shortened: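 Multiplexed with Caspase-Glo 3/7 in CHO-K1 cells, this counter screen added CellTiter-Fluor after 16hr of compound exposure and recorded fluorescence 1hr later.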

[20] = target: Nuclear receptor subfamily 1 group I member 2 (Rattus norvegicus) (UniProt Q9R1A7); experiment: Rat pregnane X receptor (rPXR) activation by small molecules, qHTS assay (AID 1346983); details: rPXR luciferase reporter cells, One-Glo luminescence, 24 h; max activation: active compounds read high; note: nearly all actives have a fitted effect of over 20% in size
Procedure, shortened: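 Cell-based rPXR luciferase reporter assay, 2,000 cells per well, rested 5hr at 37 C before compound addition in DMSO, then 24 hr at 37 C. One-Glo reagent was added and luminescence read after 30 min at room temperature.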

Estrogen receptor (Homo sapiens), sequence (P03372 whole entry, looked up): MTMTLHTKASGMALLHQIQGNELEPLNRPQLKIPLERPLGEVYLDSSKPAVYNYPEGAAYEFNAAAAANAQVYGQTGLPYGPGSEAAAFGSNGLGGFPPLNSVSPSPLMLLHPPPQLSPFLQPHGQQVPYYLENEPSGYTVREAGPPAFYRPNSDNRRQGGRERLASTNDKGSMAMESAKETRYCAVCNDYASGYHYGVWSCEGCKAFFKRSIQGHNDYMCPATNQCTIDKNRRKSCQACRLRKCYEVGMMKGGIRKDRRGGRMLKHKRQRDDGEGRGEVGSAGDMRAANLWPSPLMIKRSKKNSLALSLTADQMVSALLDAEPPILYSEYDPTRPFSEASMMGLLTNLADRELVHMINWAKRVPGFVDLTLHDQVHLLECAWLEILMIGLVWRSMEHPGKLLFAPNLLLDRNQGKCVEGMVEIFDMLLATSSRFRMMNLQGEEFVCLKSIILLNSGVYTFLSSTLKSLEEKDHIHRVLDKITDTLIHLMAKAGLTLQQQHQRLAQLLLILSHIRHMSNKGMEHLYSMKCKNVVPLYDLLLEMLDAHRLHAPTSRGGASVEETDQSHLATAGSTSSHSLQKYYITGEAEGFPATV
Progesterone receptor (Homo sapiens), sequence (P06401 whole entry, looked up): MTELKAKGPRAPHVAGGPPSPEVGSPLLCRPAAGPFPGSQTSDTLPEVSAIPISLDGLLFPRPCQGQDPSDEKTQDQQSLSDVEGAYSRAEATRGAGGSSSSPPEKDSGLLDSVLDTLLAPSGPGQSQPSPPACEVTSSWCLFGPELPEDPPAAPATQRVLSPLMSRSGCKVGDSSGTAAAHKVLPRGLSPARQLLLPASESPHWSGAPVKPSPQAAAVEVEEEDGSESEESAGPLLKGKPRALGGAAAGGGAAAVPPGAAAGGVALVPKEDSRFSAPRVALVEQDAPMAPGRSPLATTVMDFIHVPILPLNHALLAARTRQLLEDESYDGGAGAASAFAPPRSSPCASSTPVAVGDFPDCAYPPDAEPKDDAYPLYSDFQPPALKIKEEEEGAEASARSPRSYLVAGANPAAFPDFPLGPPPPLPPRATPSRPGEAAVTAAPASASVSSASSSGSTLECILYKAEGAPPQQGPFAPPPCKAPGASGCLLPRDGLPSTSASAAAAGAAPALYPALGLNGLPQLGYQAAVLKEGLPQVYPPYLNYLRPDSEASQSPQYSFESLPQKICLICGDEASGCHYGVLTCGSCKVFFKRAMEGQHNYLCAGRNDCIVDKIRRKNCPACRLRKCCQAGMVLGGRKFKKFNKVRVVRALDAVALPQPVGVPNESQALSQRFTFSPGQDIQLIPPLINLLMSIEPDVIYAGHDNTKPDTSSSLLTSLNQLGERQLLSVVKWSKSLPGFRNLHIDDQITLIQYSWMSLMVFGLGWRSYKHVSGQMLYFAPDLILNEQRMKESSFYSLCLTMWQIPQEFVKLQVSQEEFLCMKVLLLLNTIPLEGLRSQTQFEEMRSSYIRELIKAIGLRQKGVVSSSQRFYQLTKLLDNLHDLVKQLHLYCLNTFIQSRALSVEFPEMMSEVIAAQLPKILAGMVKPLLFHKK
Thyrotropin receptor (Homo sapiens), sequence (P16473 whole entry, looked up): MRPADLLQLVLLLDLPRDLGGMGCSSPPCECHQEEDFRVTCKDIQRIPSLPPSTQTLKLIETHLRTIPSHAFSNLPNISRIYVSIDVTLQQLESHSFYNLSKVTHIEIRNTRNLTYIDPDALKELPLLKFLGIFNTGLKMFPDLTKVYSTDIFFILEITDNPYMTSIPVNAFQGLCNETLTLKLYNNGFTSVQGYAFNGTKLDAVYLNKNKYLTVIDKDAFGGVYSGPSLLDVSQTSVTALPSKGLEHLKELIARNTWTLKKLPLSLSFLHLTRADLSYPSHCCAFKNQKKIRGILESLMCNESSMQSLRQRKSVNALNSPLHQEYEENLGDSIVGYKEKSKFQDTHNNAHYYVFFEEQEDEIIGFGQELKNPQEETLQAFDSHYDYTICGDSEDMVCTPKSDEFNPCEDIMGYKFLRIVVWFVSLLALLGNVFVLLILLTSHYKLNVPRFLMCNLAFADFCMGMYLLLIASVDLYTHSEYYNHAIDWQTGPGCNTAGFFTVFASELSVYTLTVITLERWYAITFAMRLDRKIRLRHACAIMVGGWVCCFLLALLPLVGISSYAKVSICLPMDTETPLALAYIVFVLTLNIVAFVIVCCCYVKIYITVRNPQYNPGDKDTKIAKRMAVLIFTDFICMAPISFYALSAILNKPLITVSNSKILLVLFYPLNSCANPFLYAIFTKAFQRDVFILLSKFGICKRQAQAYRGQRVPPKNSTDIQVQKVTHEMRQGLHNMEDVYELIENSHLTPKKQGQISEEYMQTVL
Thyrotropin-releasing hormone receptor (Homo sapiens), sequence (P34981 whole entry, looked up): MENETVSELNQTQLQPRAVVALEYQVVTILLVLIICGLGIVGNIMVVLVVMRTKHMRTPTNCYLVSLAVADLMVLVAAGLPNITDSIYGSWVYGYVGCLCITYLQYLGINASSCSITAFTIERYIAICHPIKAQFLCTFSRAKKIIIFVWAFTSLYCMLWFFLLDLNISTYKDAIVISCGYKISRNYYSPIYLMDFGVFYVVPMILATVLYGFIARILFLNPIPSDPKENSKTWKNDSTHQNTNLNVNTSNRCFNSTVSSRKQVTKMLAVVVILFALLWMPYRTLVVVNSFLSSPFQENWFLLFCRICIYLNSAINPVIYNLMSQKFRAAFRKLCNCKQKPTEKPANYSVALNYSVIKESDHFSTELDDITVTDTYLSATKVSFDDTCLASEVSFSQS
Nuclear receptor subfamily 1 group I member 2 (Homo sapiens), sequence (O75469 whole entry, looked up): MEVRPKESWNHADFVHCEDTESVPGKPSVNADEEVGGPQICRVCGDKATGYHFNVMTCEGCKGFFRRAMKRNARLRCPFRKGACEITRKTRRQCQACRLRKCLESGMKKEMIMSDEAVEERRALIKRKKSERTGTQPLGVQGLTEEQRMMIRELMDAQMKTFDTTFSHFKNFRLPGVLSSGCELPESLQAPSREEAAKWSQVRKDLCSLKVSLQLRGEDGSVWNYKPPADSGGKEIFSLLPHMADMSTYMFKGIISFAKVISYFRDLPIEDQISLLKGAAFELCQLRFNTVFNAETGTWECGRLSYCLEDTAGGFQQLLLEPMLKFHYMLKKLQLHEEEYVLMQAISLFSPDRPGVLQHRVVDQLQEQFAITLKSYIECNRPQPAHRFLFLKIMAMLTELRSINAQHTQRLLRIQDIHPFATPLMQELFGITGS
Nuclear receptor subfamily 1 group I member 2 (Rattus norvegicus), sequence (Q9R1A7 whole entry, looked up): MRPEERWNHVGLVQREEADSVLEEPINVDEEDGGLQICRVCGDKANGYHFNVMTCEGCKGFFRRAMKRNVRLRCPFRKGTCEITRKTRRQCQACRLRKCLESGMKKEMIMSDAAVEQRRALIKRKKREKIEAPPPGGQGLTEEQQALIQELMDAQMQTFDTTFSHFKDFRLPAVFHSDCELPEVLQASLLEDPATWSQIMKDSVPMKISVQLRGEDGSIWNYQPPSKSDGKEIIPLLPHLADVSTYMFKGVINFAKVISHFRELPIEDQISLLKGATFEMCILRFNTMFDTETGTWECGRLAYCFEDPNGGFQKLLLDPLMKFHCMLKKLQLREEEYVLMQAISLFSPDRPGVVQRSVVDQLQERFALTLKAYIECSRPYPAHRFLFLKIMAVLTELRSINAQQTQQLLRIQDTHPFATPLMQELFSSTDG

Row | SMILES | outcome [1] | Potency [2] | Potency [3] | Potency [4] | Potency [5] | Potency [6] | outcome [7] | outcome [8] | Potency [9] | outcome [10] | outcome [11] | Potency [12] | Potency [13] | outcome [14] | outcome [15] | outcome [16] | outcome [17] | outcome [18] | Potency [19] | max activation [20]
1 | CC(C)COC(=O)CC(C(=O)OCC(C)C)S(=O)(=O)O (stereo unspecified) | inactive | inactive | inactive | inactive | inactive | inactive | inactive | inactive | inactive | inactive | inactive | inactive | inactive | – | – | – | – | – | – | –
2 | O=C(O)c1ccccc1C(=O)OCc1ccccc1 | – | inactive | inactive | inactive | inactive | inactive | inactive | inactive | inactive | inactive | inactive | inactive | – | inactive | inactive | inactive | inactive | inactive | inactive | –
3 | Cc1c(C(C)C)c(=O)n(-c2ccccc2)n1C | inactive | inactive | inactive | – | inactive | inactive | inactive | inactive | inactive | inactive | – | inactive | inactive | – | – | – | – | – | inactive | -1.17%
4 | COc1ccc(OC)c(NC(=O)CC(C)=O)c1 | – | inactive | inactive | inactive | inactive | inactive | inactive | inactive | inactive | inactive | inactive | inactive | 54.5 µM (active) | inactive | inactive | inactive | inactive | inactive | inactive | –
5 | CCCO | inactive | inactive | inactive | inactive | inactive | inactive | inactive | inactive | inactive | inactive | – | inactive | inactive | – | – | inactive | – | – | inactive | –
6 | CC1=NN(c2ccc(S(=O)(=O)O)cc2)C(=O)C1N=Nc1ccccc1 (stereo unspecified) | inactive | 30.6 µM (active) | inactive | inactive | – | inactive | inactive | inactive | – | inactive | inactive | 61.1 µM (active) | inactive | – | – | inactive | inactive | inactive | 48.6 µM (active) | –
7 | C1=C\CC/C=C\CC/1 | inactive | inactive | inactive | inactive | inactive | inactive | inactive | inactive | inactive | inactive | inactive | inactive | inactive | – | – | inactive | inactive | inactive | inactive | –
8 | CCCOCCOCCOCCO | inactive | inactive | inactive | – | inactive | – | inactive | inactive | inactive | inactive | inactive | inactive | inactive | – | – | inactive | inactive | inactive | inactive | –
9 | CCCCCN(CCCOC)C(=O)C(CCC(=O)O)NC(=O)c1ccc(Cl)c(Cl)c1 (stereo unspecified) | inactive | inactive | inactive | inactive | inactive | – | inactive | inactive | inactive | inactive | inactive | inactive | inactive | – | – | inactive | inactive | inactive | inactive | –
10 | CC(C)SCc1ccco1 | inactive | inactive | inactive | inactive | inactive | inactive | inactive | inactive | inactive | inactive | inactive | – | inactive | – | – | – | inactive | inactive | – | –
11 | CC(=O)OCC(=O)[C@@]1(O)[C@H](OC(C)=O)C[C@H]2[C@@H]3CCC4=CC(=O)C=C[C@]4(C)[C@@]3(F)[C@@H](O)C[C@@]21C | inactive | inactive | inactive | – | inactive | inactive | inactive | inactive | inactive | inactive | inactive | inactive | inactive | – | – | inactive | inactive | inactive | inactive | –
12 | Cc1cc(O)c2c(c1)C(=O)c1cccc(O)c1C2=O | inactive | – | inactive | – | inactive | inactive | inactive | inactive | inactive | inactive | inactive | – | – | – | – | inactive | inactive | inactive | 29.9 µM (active) | –
13 | CCCCCCCCCCCCCCCC(=O)NCCO | – | inactive | inactive | inactive | inactive | inactive | inactive | inactive | inactive | inactive | – | – | – | inactive | inactive | inactive | inactive | inactive | inactive | –
14 | O=P(O)(O)OCC(O)CO (stereo unspecified) | inactive | inactive | inactive | inactive | inactive | inactive | inactive | inactive | inactive | inactive | inactive | – | inactive | – | – | inactive | – | – | inactive | –
15 | CCNC(=O)NCCCOc1cccc(CN2CCCCC2)c1 | inactive | inactive | inactive | inactive | inactive | inactive | inactive | inactive | inactive | inactive | inactive | inactive | 29.8 µM (active) | – | – | inactive | inactive | inactive | – | –
16 | CC(=O)OC(C)(C)Cc1ccccc1 | – | inactive | inactive | inactive | inactive | inactive | inactive | inactive | inactive | inactive | inactive | inactive | inactive | inactive | inactive | inactive | – | – | – | –
